These results are taken from PubChem BioAssay.

The test system of assay [1] is TRPC4 beta (transient receptor potential cation channel C4), mouse. Put plainly: activators of mouse TRPC4 channel, confirmation, cell-based, Fluo4 calcium, HEK293 TRPC4beta/mu-opioid, duplicates, 10 µM (AID 2426;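 active = fluorescence ratio normalized to control raised more than 50% in primary screen plus both repeat runs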;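 for activation: percent rise of integrated ratio over buffer wells lacking compound which define 0%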). As to conditions: Fluo4 calcium fluorescence, at 10 µM; active compounds read high.
Assay [2] relates to transient receptor potential cation channel C4 beta (TRPC4), mouse. Put plainly: activators of mouse TRPC4 channel, confirmation, cell-based, second round, Fluo4, HEK293 TRPC4beta/mu-opioid, 1 µM (AID 2461;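 active = primary screen active and over 50% activation in each of two duplicate runs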;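 for activation: 0% = wells without test compound as baseline of integrated fluorescence ratio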). As to conditions: Fluo4 calcium fluorescence, at 1 µM; active compounds read high.
Assay [3] has as its system TRPC4 (transient receptor potential cation channel C4 beta), mouse. Kind of assay: positive allosteric modulators of mouse TRPC4, confirmation, cell-based, second round, Fluo-4, HEK293 TRPC4beta/mu-opioid, 1 µM (AID 2554;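 active = primary screen hit whose fluorescence ratio, in both repeats, exceeds the weak agonist control mean by 3 SD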). As to conditions: DAMGO EC20, Fluo-4 calcium flux, at 1 µM; active compounds read high. Background: A change in cytosolic calcium serves as a functional read-out for many receptors and channels.

The subject of assay [4] is TRPC4 beta (transient receptor potential cation channel C4), mouse. Put plainly: positive allosteric modulators of mouse TRPC4, confirmation, cell-based, Fluo-4, HEK293 TRPC4beta/mu-opioid (AID 2555;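 active = primary screen hit whose calcium fluorescence ratio, in both repeats, exceeds the weak agonist control mean by 3 SD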). As to conditions: DAMGO EC20, Fluo-4 calcium flux, at 10 µM; active compounds read high.
Assay [5] concerns the target Short transient receptor potential channel 4 (Mus musculus) (UniProt Q9QUQ5). Kind of assay: inhibitors of mouse TRPC4 channel, confirmation, cell-based, Fluo4, HEK293 TRPC4beta/mu-opioid (AID 2636;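 active = calcium signal cut by more than 3 SD below the full-agonist control yet still positive, in both repeats and the earlier primary screen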). As to conditions: DAMGO, Fluo4 calcium flux, at 10 µM; active compounds read high.
The target is the same in assay [6]. Put plainly: inhibitors of mouse TRPC4 channel, confirmation, cell-based, second round, Fluo4, HEK293 TRPC4beta/mu-opioid, 1 µM (AID 2637;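 active = calcium signal ratio cut to more than 3 SD under the fully stimulated control mean yet still positive, in both repeats and the primary screen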). As to conditions: Fluo4 calcium flux, DAMGO, at 1 µM; active compounds read high.
Assay [7] has the same target. Put plainly: TRPC4 positive allosteric modulators, dose response, cell-based, HEK293 TRPC4/mu-opioid, Fluo-4 calcium, EC20 DAMGO (AID 434941;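 active = earlier screen potentiator hit that boosts the TRPC4 ion channel at some dose, with a dose response; inactive = no potentiation, no dose response, or not a prior hit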;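 note: calcium entry triggered by an EC20 dose of DAMGO at the co-expressed mu-opioid receptor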).
Assay [8] has the same target. Kind of assay: mouse TRPC4 channel inhibitors, dose response, cell-based, HEK293 TRPC4/mu-opioid, Fluo-4 calcium (AID 434942;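 active = primary screen inhibitor hit that blocks the TRPC4 channel at some tested dose, yielding a dose curve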).
Assay [9] deals with Short transient receptor potential channel 6 (Mus musculus) (UniProt Q61143). Put plainly: inhibition of mouse TRPC6 channel, confirmation, selectivity assay for TRPC4 inhibitor project, cell-based, HEK293, membrane potential dye, duplicate (AID 434948;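 active = active in primary screen and both duplicates, each dropping signal beyond three positive-control SD with fluorescence still positive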). As to conditions: HEK293 TRPC6, membrane potential dye fluorescence, at 10 µM, stimulated with maximal-effect acetylcholine; active compounds read high.
Sequence of Short transient receptor potential channel 6 (Mus musculus) (Q61143 whole entry, looked up): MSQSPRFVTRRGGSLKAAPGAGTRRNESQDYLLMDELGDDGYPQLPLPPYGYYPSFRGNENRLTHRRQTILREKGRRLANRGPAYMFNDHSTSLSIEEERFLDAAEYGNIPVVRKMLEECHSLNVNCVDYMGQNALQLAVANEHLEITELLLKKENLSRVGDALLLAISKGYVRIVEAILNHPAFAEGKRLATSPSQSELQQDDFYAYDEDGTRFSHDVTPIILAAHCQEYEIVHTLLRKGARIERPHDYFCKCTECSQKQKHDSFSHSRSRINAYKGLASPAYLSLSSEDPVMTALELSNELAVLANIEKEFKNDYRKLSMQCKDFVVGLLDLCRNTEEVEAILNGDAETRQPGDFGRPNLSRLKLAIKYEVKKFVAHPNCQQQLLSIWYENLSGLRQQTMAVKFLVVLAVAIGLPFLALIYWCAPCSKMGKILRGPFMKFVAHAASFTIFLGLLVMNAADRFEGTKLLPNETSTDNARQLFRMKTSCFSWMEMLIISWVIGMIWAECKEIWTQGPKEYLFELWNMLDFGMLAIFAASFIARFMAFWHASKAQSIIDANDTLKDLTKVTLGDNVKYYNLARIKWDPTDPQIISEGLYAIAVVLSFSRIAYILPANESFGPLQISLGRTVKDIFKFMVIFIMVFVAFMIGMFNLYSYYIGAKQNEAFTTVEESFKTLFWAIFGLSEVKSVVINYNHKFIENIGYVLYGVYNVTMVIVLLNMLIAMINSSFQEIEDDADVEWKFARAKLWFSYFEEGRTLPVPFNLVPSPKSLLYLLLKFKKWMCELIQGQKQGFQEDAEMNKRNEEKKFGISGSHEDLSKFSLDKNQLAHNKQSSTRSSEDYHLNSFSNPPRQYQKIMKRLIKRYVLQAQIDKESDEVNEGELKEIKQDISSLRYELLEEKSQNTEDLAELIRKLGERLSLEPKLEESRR

Assay [10] shares this target. Kind of assay: activation of mouse TRPC6 channel, confirmation, selectivity assay for TRPC4 activator project, cell-based, HEK293, membrane potential dye, duplicate (AID 434950;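 active = membrane potential signal rise above negative control mean plus 3 SD in both duplicates, also active in the earlier TRPC4 screen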;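 for activation: 0% = buffer only wells and 100% = acetylcholine maximal-effect wells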). As to conditions: HEK293 TRPC6, membrane potential fluorescence, at 10 µM; active compounds read high.
The target is the same in assay [11]. Kind of assay: TRPC6 potentiation by TRPC4 potentiator hits, confirmation, selectivity assay for TRPC4 potentiator project, HEK293 cells, membrane potential dye, duplicate (AID 434952;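 active = compound raising the membrane signal above positive-control mean plus 3 SD in both repeats, and a primary screen hit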). As to conditions: HEK293 TRPC6, membrane potential dye fluorescence, at 10 µM, maximal acetylcholine added after compound; active compounds read high.
Assay [12] concerns the target Short transient receptor potential channel 4 (Mus musculus) (UniProt Q9QUQ5). Put plainly: calcium flux activators in TRPC4/5HT1a cells, counter-screen for TRPC4 activator project, cell-based, second counter screen, HEK293 TRPC4/5HT1a, Fluo-4 (AID 434977;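 active = calcium signal rise above buffer-control mean plus 5 SD in both duplicates, and also a hit in the primary screen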;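 for activation: plate controls were assay buffer for no effect and maximal serotonin response for full effect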). As to conditions: Fluo-4 calcium flux, at 10 µM; active compounds read high.
Assay [13] can be described thus: calcium flux inhibitors in TRPC4/5HT1a cells, confirmation, counter-screen for TRPC4 inhibitor project, cell-based, second counter screen, HEK293 TRPC4/5HT1a, Fluo-4 (AID 434978;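 active = primary screen active whose calcium signal fell more than 3 SD beyond the full-serotonin control mean in both duplicate plates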;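 note: serotonin given first at submaximal then at maximal dose after compound preincubation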). As to conditions: Fluo-4 calcium flux, at 10 µM, serotonin added to trigger calcium flux; active compounds read high.
Assay [14] relates to TRPC4 (mouse), co-expressed with 5HT1a in HEK293. Kind of assay: calcium flux potentiators in TRPC4/5HT1a cells, confirmation, counter-screen for TRPC4 potentiator project, cell-based, second counter screen, HEK293 TRPC4/5HT1a, Fluo-4 (AID 434979;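 active = signal rise over 3 SD above mean of control wells given weak agonist, in both repeats and first screen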). As to conditions: Fluo-4 calcium flux, at 10 µM, serotonin added at its EC20 dose; active compounds read high.
The nature of assay [15]: calcium flux activation in mu-opioid HEK293 cells, confirmation, counter-screen for TRPC4 activator project, cell-based, HEK293 mu-opioid receptor line (AID 449723).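 Note: counter screen cells carry the mu-opioid receptor alone and lack TRPC4.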 As to conditions: Fluo-4 calcium fluorescence, at 10 µM; active compounds read high.
Assay [16] in a line: calcium flux enhancement in mu-opioid HEK293 cells, confirmation, counter-screen for TRPC4 allosteric potentiator project, cell-based, HEK293 mu-opioid receptor line (AID 449724;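 active = calcium signal rise more than 3 SD above the low-dose agonist control mean, in both duplicate plates and the primary screen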;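 note: HEK293 cells carrying mu-opioid receptor only with no TRPC4 channel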). As to conditions: Fluo-4 calcium flux, at 10 µM, compound added before EC20 DAMGO stimulus; active compounds read high.

Molecules are shown by their SMILES. For some assays here: Results with a measured potency or affinity are listed apart. Calls of active or inactive are those of the source.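 Rule for the calls, unless noted: active = hit in primary screen, with calcium signal over 5 SD above buffer well mean in both duplicates; inactive = the rest.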

Sequence of Short transient receptor potential channel 4 (Mus musculus) (Q9QUQ5 whole entry, looked up): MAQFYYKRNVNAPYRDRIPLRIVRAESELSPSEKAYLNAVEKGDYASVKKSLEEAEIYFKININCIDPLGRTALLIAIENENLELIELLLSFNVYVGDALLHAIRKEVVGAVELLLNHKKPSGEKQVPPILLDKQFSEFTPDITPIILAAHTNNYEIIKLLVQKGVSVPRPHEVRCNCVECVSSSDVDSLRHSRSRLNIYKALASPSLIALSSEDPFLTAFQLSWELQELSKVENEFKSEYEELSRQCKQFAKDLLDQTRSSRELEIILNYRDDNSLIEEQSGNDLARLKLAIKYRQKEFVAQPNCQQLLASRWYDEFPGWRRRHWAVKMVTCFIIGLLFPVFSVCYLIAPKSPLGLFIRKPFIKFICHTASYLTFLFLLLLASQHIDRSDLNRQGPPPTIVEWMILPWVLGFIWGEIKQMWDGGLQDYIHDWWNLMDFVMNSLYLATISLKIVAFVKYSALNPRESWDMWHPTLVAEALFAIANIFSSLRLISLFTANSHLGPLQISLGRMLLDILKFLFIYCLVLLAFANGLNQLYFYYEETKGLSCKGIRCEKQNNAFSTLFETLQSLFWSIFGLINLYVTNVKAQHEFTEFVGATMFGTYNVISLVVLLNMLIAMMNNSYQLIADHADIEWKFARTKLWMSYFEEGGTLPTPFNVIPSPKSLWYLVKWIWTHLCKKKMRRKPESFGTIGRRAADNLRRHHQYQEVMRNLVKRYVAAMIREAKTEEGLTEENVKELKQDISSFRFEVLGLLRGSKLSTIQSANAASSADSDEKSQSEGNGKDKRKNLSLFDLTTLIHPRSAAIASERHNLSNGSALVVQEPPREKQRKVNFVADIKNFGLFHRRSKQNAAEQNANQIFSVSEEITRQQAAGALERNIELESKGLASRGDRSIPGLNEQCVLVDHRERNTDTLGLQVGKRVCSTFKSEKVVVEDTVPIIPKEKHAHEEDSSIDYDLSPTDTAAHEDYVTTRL

Turning to `CCOC(=O)C1(CCCc2ccccc2)CCN(Cc2cnn(C)c2)CC1`, the activation was 92% (active) in assay [1] and 69% (active) in assay [10]. The outcome in assay [2], in assay [3], in assay [4], in [5], in [6] and in assay [7] was inactive. Also, the result in assay [8], in assay [9], in assay [11], in assay [12], in assay [13] and in [14] was inactive. Moreover, the result in [15] and in [16] was inactive.

For `Cc1ccccc1C(=O)NNC(=S)NC(=O)c1cccs1`, the activation is 139% (active) in [1], 109% (active) in [12] and 30.1% (active) in assay [15]. The outcome in [2], in assay [3], in [4], in [5], in [6] and in [7] was inactive. Moreover, the result in assay [8], in [9], in [10], in [11], in [13] and in assay [14] was inactive. For the same compound, the result in [16] was inactive.

Take `CN(C)CCCN(C(=O)c1ccc(S(=O)(=O)N2CCCCCC2)cc1)c1nc2c(F)cc(F)cc2s1`: in assay [1], the activation is 133% (active). Further, the outcome in [2], in assay [3], in assay [4], in assay [5], in assay [6] and in [7] was inactive. Also, the result in [8], in [9], in assay [10], in [11], in assay [12] and in assay [13] was inactive. Besides, the outcome in assay [14], in [15] and in [16] was inactive.

Regarding `CCN1CCN(c2ccc(S(=O)(=O)N3CCOCC3)cc2NC(=O)c2ccccc2OC(F)F)CC1`, the activation in [1] is 204% (active); in assay [2], 136% (active); in assay [12], 77.8% (active). For the same compound, the outcome in assay [3], in [4], in assay [5], in assay [6], in assay [7] and in [8] was inactive. In addition, the call in assay [9], in assay [10], in assay [11], in [13], in assay [14] and in assay [15] was inactive. Further, the result in [16] was inactive.

Regarding `CCC1CCCCN1S(=O)(=O)c1ccc(C(=O)N(CCCN(C)C)c2nc3cc4c(cc3s2)OCO4)cc1` (centres undefined), the activation is 191% (active) in assay [1] and 23.1% (active) in assay [12]. Moreover, the result in assay [2], in [3], in assay [4], in [5], in assay [6] and in assay [7] was inactive. Moreover, the result in [8], in assay [9], in assay [10], in [11], in [13] and in assay [14] was inactive. Moreover, the result in [15] and in assay [16] was inactive.

Take `CCCN(CCC)CCNC(=O)CCC(=O)Nc1ccc2nc(N3CCOCC3)cc(C)c2c1`: the activation in [1] was 99% (active); in [2] it was 67% (active); in [12] it was 35.6% (active). Further, the outcome in assay [3], in [4], in [5], in assay [6], in assay [7] and in assay [8] was inactive. Also, the outcome in assay [9], in assay [10], in [11], in [13], in assay [14] and in assay [15] was inactive. Moreover, the outcome in [16] was inactive.

On to `COC(=O)c1ccc(N2CCN(C)CC2)c(NC(=O)c2ccc(Br)o2)c1`, for which the activation in assay [1] was 148% (active); in [12] it was 13.3% (active). Also, the outcome in assay [2], in [3], in assay [4], in assay [5], in [6] and in assay [7] was inactive. Also, the result in assay [8], in [9], in assay [10], in assay [11], in assay [13] and in assay [14] was inactive. The outcome in assay [15] and in assay [16] was inactive.

Regarding `CCN(CC)CCCNC(=O)c1cc2c(-c3ccc(Cl)cc3)nn(C)c2s1`, the outcome in [1], in assay [2], in assay [4], in [5], in assay [6] and in [7] was inactive. In addition, the result in assay [8], in assay [9], in assay [10], in assay [11], in assay [13] and in assay [15] was inactive. In assay [16], the result was inactive. In addition, the potentiation was 13% (active) in assay [3] and 31.3% (active) in assay [14]. Besides, in assay [12], the activation was 12.6% (active).

As for `Cc1ccn(CC(=O)NC2CCCN(Cc3ccc(CC(C)C)cc3)C2)n1` (centres undefined), the activation in [1] is 170% (active); in assay [10], 61% (active); in [12], 50.5% (active). The result in assay [2], in [3], in assay [4], in assay [5], in assay [6] and in assay [7] was inactive. For the same compound, the outcome in [8], in assay [9], in assay [11], in assay [13], in [14] and in assay [15] was inactive. Moreover, the result in [16] was inactive.

Regarding `CC12CCCCN1CCCc1c2[nH]c2ccccc12` (centres undefined), the result in [1], in assay [2], in assay [3], in [4], in assay [5] and in assay [6] was inactive. Further, the outcome in [7], in assay [8], in assay [9], in assay [11], in assay [13] and in assay [14] was inactive. In addition, the result in [15] and in [16] was inactive. The activation in assay [10] is 35% (active); in assay [12] it was 8.77% (active).

For `Cc1cc(C)cc(NC(=S)N2CCN(c3ncc(C(F)(F)F)cc3Cl)CC2)c1`, the activation was 105% (active) in [1], 25% (active) in assay [10] and 49.6% (active) in [12]. The outcome in assay [2], in [3], in assay [4], in assay [5], in assay [6] and in assay [7] was inactive. The result in assay [8], in assay [9], in assay [11], in assay [13], in assay [14] and in assay [15] was inactive. Also, in assay [16], the result was inactive.

Turning to `O=C(CC(=O)c1c(F)cccc1Cl)c1ccccc1O`, the activation was 157% (active) in [1], 37% (active) in assay [10], 98.7% (active) in assay [12] and 33.3% (active) in [15]. The result in assay [2], in assay [3], in assay [4], in [5], in [6] and in [7] was inactive. The outcome in assay [8], in assay [9], in assay [11], in assay [13], in assay [14] and in [16] was inactive.

`CCN(Cc1ccccc1)S(=O)(=O)c1ccc(C(=O)N(CCCN(C)C)c2nc3c(F)cccc3s2)cc1`: the activation in [1] was 76% (active). The outcome in assay [2], in [3], in assay [4], in assay [5], in [6] and in [7] was inactive. Moreover, the outcome in [8], in assay [9], in assay [10], in [11], in [12] and in assay [13] was inactive. The result in assay [14], in assay [15] and in assay [16] was inactive.

With `CN(CCc1ccccn1)C(=O)CC1C(=O)NCCN1Cc1cccc(F)c1` (centres undefined), the activation in assay [1] was 214% (active); in assay [12], 60.9% (active). Moreover, the outcome in [2], in assay [3], in assay [4], in assay [5], in assay [6] and in [7] was inactive. For the same compound, the outcome in assay [8], in [9], in assay [10], in assay [11], in assay [13] and in assay [14] was inactive. In addition, the outcome in assay [15] and in [16] was inactive.
